Bioassay records as filed in PubChem BioAssay.
IL-1B inflam inh: qHTS for Inhibitors of Inflammasome Signaling: IL-1-beta AlphaLISA Primary Screen. THP-1 LPS/ATP IL-1B secretion, AlphaLISA, 16 h; stronger effect = lower value. activity change, % at 57.5 µM. hit rate 4.7% among 360,000; in the data active = activity change below about -50%; inconclusive = mostly about -30% to -49%
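Secreted IL-1B measured by AlphaLISA bead assay after 16 h compound exposure of THP-1 cells; compounds (final up to 57.5 uM) added 1 h before LPS (250 ng/mL) and ATP (1.25 mM) stimulation; lower signal means less secretion.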
HT1080-NT tox: qHTS for induction of synthetic lethality in tumor cells producing 2HG: qHTS for the HT-1080-NT fibrosarcoma cell line; hit rate 1.6% among 360,000; HT-1080-NT fibrosarcoma viability, CellTiter-Glo ATP luminescence, 48 h; Potency, µM (titrated, usually from 46.1 µM), without a hit: at the top dose activity, negative = less viability, hits mostly cytotoxic; AID 686970, 2013;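 note: NT is the 2HG producing partner of a matched IDH1 knockdown line; potency is the fitted concentration of half-maximal effect; 0% = DMSO-treated cells and -100% = media-only wells without cells; nearly all actives have a fitted effect of over 55% in size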
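HT-1080-NT; 750 cells/well; 5% FBS RPMI; 48 h compound, 37 degrees C; CellTiter-Glo luminescence; curve fitting and curve-class assignment.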
HT1080 IDH1KD tx: qHTS for induction of synthetic lethality in tumor cells producing 2HG: qHTS for the HT-1080-IDH1KD cell line; HT-1080 IDH1 knockdown viability, ATP luminescence, 48 h; Potency, µM (titrated, usually from 46.1 µM), for inactives: at the top dose activity, negative = toxicity, usual class: cytotoxic; hit rate 2% among 360,000; AID 686971, 2013;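 note: potency is the fitted concentration of half-maximal effect; 0% = DMSO wells and -100% = cell-free medium wells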
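% activity derives from luminescence (CellTiter-Glo), normalised to DMSO and no-cell wells. HT-1080-IDH1KD cells, 750/well, had 48 h compound exposure at 37 °C.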
DT40 TDP1 CPT: qHTS for Inhibitors of human tyrosyl-DNA phosphodiesterase 1 (TDP1): qHTS in cells in presence of CPT; chicken DT40 Tdp1-/-;hTDP1 cells + 20 nM CPT, ATP luminescence, 48 h; Potency, µM (titrated, usually from 46.2 µM), for inactives: at the top dose activity change, negative = growth inhibition, actives largely listed as inhibitors; hit rate 12% among 420,000; note: potency is the fitted concentration of half-maximal effect; nearly all actives have a fitted effect of over 55% in size
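Chicken DT40 Tdp1-/- cells stably complemented with human TDP1 were seeded at 400 cells/well in medium containing 20 nM camptothecin, exposed to pin-transferred compounds, and grown at 37 °C for at least 48 hr. Viability was read as ATP luminescence.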
DT40 TDP1 no CPT: qHTS for Inhibitors of human tyrosyl-DNA phosphodiesterase 1 (TDP1): qHTS in cells in absence of CPT; Potency, µM (highest dose often 46.2 µM), inactives show top-dose activity change, negative = growth inhibition, most hits filed as inhibitors; DT40 Tdp1-/- hTDP1 cells, no CPT, ATP luminescence, 48 h; hit rate 15% among 420,000; AID 686978, 2013; note: potency is the fitted concentration of half-maximal effect; nearly all actives have a fitted effect of over 55% in size
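Stably hTDP1-transfected Tdp1-null chicken DT40 cells were treated with library compounds minus camptothecin and grown for at least 48 hr at 37 °C, after which cellular ATP was quantified by luminescence.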
* = called active by the depositor; i = inactive; u = inconclusive; x = no result shown; [ ] = dose if it differs, or a comment. Sampled rows, rich in hits. Any-hit rate of the full collection: about 19%. Unless noted, calls come from the whole dose curve; as a rule, active = well fitted curve in the direction sought with a large enough effect; inconclusive = small, poorly fitted or top-dose-only effect, or another doubt; inactive = no such curve, though single readings can be large; an effect the other way counts as inactive or inconclusive. Unless noted, % is set by controls: 0 for no effect and ±100 for the full control effect.

SMILES	IL-1B inflam inh	HT1080-NT tox	HT1080 IDH1KD tx	DT40 TDP1 CPT	DT40 TDP1 no CPT
O=S(=O)(NCc1cccnc1)c1ccc(Cl)c2ccccc12	11	-19%	-1%	u	-30%
CC(C)c1ccc(-c2csc3ncnc(N4CCN(C)CC4)c23)cc1	-92*	16µM*	21µM*	16µM*	12µM*
Cn1c(CNC(=O)CNC(=O)c2cccc(F)c2)cc(=O)n(C)c1=O	4	21%	6%	6%	1%
COc1ccccc1N1C[C@@H]2C[C@@H](c3ccco3)N3CCC[C@@]23C1=O	-11	0%	1%	-15%	-19%
COc1ccc(CCC(C)NCC(C)c2ccccc2)cc1 (configuration not stated)	-15	-19%	-25%	u	-29%
COc1ccc(CCNC(=O)Cn2c(-c3cccs3)cc3cc(F)ccc32)cc1OC	x	x	x	7.3µM*	9.2µM*
Cc1ccc(NC2=NCC(=O)N2Cc2ccc3c(c2)OCO3)cc1	14	0%	-3%	u	u
CCOC(=O)c1ccccc1NC(=O)Cn1c(=O)n(CCC(=O)NCc2ccccc2OC)c(=O)c2ccccc21	x	x	x	u	16µM*
O=C(CCC(=O)OCc1ccc(Br)cc1)Nc1ccccc1	2	2%	7%	16µM*	u
COc1ccc(NC(=O)Cn2c(NCC(C)O)nc3ccccc32)cc1Cl (configuration not stated)	-3	1%	2%	-4%	-1%
N#CCCn1c(=O)c(-c2ccccc2)nc2cnc(Oc3ccccc3)nc21	x	x	x	10%	u
Cc1ccc(OCC(COCc2ccccc2)NC(C)C)cc1 (configuration not stated)	u	-25%	-27%	u	18µM*
COc1ccc(N(C)S(=O)(=O)c2cccc(C(=O)NCC3CCCCC3)c2)cc1	-50*	-12%	-5%	23µM*	13µM*
COc1ccccc1NC(=O)N(C)C[C@@H]1OCc2ccccc2-c2c(n(C)c3ccccc23)C(=O)N([C@H](C)CO)C[C@@H]1C	-30	-12%	11%	21µM*	23µM*
O=C(NC1CC1)c1cccc2c1C(=O)c1ccc(N3CCC(N4CCCCC4)CC3)cc1S2(=O)=O	1	2%	18%	-2%	-27%
Cc1ccc(-n2c(SCc3nc(-c4ccc(Cl)cc4)no3)nnc2-c2ccncc2)cc1	x	x	x	15µM*	16µM*
CC(=O)c1cn(CC(=O)Nc2ccccc2)c2ccccc12	21	-29%	-14%	15µM*	13µM*
Oc1cccc(/C=N/Nc2cccc3cccnc23)c1	-75*	u	u	u	u
Cc1ccc(NC(=S)NCCc2ccccc2)nc1	39	-17%	4%	u	5.8µM*
Cc1cc(/C=C(\C#N)C(=O)NCc2ccccc2)cc(C)c1O	-7	2%	15%	-8%	-19%
COCCN1C(=O)C(=O)/C(=C(/O)c2ccc(S(=O)(=O)N3CCCCC3)cc2)C1c1ccc(O)c(OC)c1 (configuration not stated)	6	20%	9%	-3%	3%
O=C1CN(C(=O)COC(=O)c2cc(S(=O)(=O)N3CCOCC3)ccc2Cl)c2ccccc2N1	14	4%	6%	5%	-6%
CCOC(=O)c1ccc(NS(=O)(=O)c2c(C)nc3sccn3c2=O)cc1	3	-12%	-2%	16µM*	16µM*
CCCCN(CCCNC(=O)c1cc(Nc2ccc(OC)c(OC)c2)nc2ccccc12)c1ccccc1	x	x	x	15µM*	13µM*
O=S(=O)(CC(CN1CCCC1)N1CCCC1)c1ccc2ccccc2c1 (configuration not stated)	-107*	16µM*	23µM*	3.3µM*	4.6µM*
SMILES	IL-1B inflam inh	HT1080-NT tox	HT1080 IDH1KD tx	DT40 TDP1 CPT	DT40 TDP1 no CPT
O=c1[nH]c2ccccc2nc1-c1ccccc1	20	-4%	11%	20%	-1%
Cc1cc[n+]2c3c(cccc13)CCC2	44	7%	-9%	21µM*	18µM*
COc1ccc(OCC(=O)Nc2ccc3c(c2)nc(CCNC(=O)c2ccco2)n3C)cc1	x	x	x	-5%	5%
CCOC(=O)c1cnc2ccc(Cl)cc2c1N1CCN(C)CC1	-25	-18%	-2%[9.24 µM]	u	-29%
CCCN1C2CCCC1CC(NC(=S)Nc1ccc(OC)cc1)C2 (configuration not stated)	-16	-2%	4%	u	29µM*
COC(=O)C1=C(c2ccccc2)c2ccccc2S(=O)(=O)N1CC(=O)Nc1ccc(F)c(F)c1	x	x	x	-3%	u
CC(=O)Nc1ccc(NC(=O)CSc2nc(=O)n(Cc3cccnc3)c3c2CCC3)cc1	0	1%	16%	0%	-4%
O=C(Nc1ccc(S(=O)(=O)Nc2nccs2)cc1)c1ccc(N2C(=O)c3ccccc3C2=O)cc1	1	-3%	-2%	-3%	-2%
CCC(=O)N1CCN(c2ccccc2NC(=O)Cc2ccc(Cl)cc2)CC1	0	-18%	-28%	-15%	23µM*
N#C/C(=C/c1cccc([N+](=O)[O-])c1)C(=O)Nc1ccccc1O	-7	-2%	-2%	3.7µM*	u
CCOC(=O)c1ccc(NC(=O)c2cnn(-c3ccc(C)cc3C)c2C2CCN(C(=O)OC(C)(C)C)CC2)cc1	x	x	x	u	16µM*
O=C(Nc1ccccc1-c1nc2ccccc2s1)C1=COCCO1	-1	-22%	u	u	u
COc1ccc(NC(=O)COC(=O)c2c3c(nc4ccccc24)CCCC3)cc1	u	-14%	u	u	u
CCS(=O)(=O)N1CC(=O)N(c2ccc(Cl)cc2C)C(C)(C(=O)NC2CCCCC2)C1 (configuration not stated)	x	x	x	-21%	-20%
CCCCc1ccc(-c2nn[nH]n2)nc1	-6	-4%	-24%	u	u
O=C(NNC(=O)c1cc(-c2cccc(Br)c2)nc2ccccc12)c1csc(N2CCOCC2)n1	-3	-9%	u	-22%	-20%
Cc1cc(C(=O)NC(CC(C)C)C(=O)O)cc(C)c1[N+](=O)[O-] (configuration not stated)	15	15%	8%	18%	8%
COc1ccc(OCC(=O)N(Cc2cccs2)c2ccc(OC)cc2)cc1	x	x	x	16µM*	23µM*
C=CCSc1nnc2n(CCc3ccccc3)c(=O)c3c4c(sc3n12)COC(C)(C)C4	-12	0%	0%	23µM*	u
O=C(N/N=C(\c1ccccc1)c1cccnc1)c1ccc(O)cc1	-12	5%	8%	-17%	13%
